# Several values for one entry are separate records, joined by “and”; a condition that tells them apart may be missing. Equal entries are not always repeated. The panel holds about 83,000 compounds, 20% with a hit somewhere; the sample as a whole holds those more often.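 Each cell line was grown in a 96-well plate and treated with one concentration of compound for 48 hours. Values below 10 were considered active.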 Activity calls are given as the source filed them.
# What was measured:
# Experiment in all cases: NCI-60 one-dose screen, 48 h (100 = growth as untreated, 0 = no growth, -100 = all killed)
# Conditions in all cases: 10 µM unless noted
# DU-145 prostate = test system: DU-145 prostate
# K-562 leukemia = test system: K-562 leukemia
# MALME-3M melanoma = test system: MALME-3M melanoma
# MDA-MB-231 breast = test system: MDA-MB-231 breast
# RXF 393 renal = test system: RXF 393 renal
# SF-268 CNS = test system: SF-268 CNS
# SF-295 CNS = test system: SF-295 CNS
# SF-539 CNS = test system: SF-539 CNS
# UACC-257 melanoma = test system: UACC-257 melanoma
# M14 melanoma = test system: M14 melanoma
Structure (SMILES),growth (DU-145 prostate),growth (K-562 leukemia),growth (MALME-3M melanoma),growth (MDA-MB-231 breast),growth (RXF 393 renal),growth (SF-268 CNS),growth (SF-295 CNS),growth (SF-539 CNS),growth (UACC-257 melanoma),growth (M14 melanoma)
N#Cc1ccccc1-c1ccc(Cn2c(-c3cscn3)nc3c(Cl)cccc32)cc1,86.5% (inactive),49.2% (inactive),92.4% (inactive),79.7% (inactive),99.5% (inactive),71.3% (inactive),67.9% (inactive),82.9% (inactive),89.5% (inactive),87.1% (inactive)
c1ccc(Cc2cccc[n+]2C(c2ccccc2)c2ccccc2)cc1,68.9% (inactive),33% (inactive),23% (inactive),68.2% (inactive),93.3% (inactive),64.9% (inactive),73.6% (inactive),56.6% (inactive),7.44% (active),59.8% (inactive)
COc1ccc(-c2cc(-c3cccc(Cl)c3)c(C#N)c(=O)[nH]2)c(OC)c1,97.3% (inactive),98.2% (inactive),93.7% (inactive),102% (inactive),90.8% (inactive),90% (inactive),98.2% (inactive),92.6% (inactive),102% (inactive),98.2% (inactive)
Cc1c(C(=O)OCCCCOC(=O)c2c(C)n(C)c3scc[n+]23)[n+]2ccsc2n1C,107% (inactive),92% (inactive),105% (inactive),97.9% (inactive),103% (inactive),108% (inactive),93.2% (inactive),105% (inactive),96.5% (inactive),110% (inactive)
CN1CCN(C(=O)OCc2nc3c(N4CCOCC4)nc(Cl)nc3n2C)CC1,1.69% (active),-11% (active),-65.3% (active),-77.5% (active),-94.9% (active),1.11% (active),73.4% (inactive),-99% (active),-64.7% (active),-77.4% (active)
Cc1cc(N2CCCCC2)nc(NCc2cc(Nc3ccnc4cc(Cl)ccc34)ccc2F)n1,-1.6% (active),-31.4% (active),-75% (active),-73.3% (active),-66.2% (active),-17.2% (active),-84.5% (active),-77.7% (active),-64.4% (active),-67.8% (active)
Cc1ccc(/C=C2\COc3ccc(O)c(O)c3C2=O)cc1,4.29% (active),13% (inactive),-27.3% (active),-24.8% (active),-35.3% (active),-37.6% (active),33.1% (inactive),-63.9% (active),10.1% (inactive),3.41% (active)
CN(C)c1ccc2nc3ccc(=O)cc-3sc2c1,35.7% (inactive) and 51.2% (inactive),20.4% (inactive) and 23% (inactive),1.88% (active) and 22.1% (inactive),30.4% (inactive) and 43% (inactive),52.2% (inactive) and 82% (inactive),52.9% (inactive) and 63% (inactive),6.09% (active) and -15.3% (active),10.3% (inactive) and 1.75% (active),-21.8% (active) and 24.8% (inactive),9.73% (active) and 7.61% (active)
C#CCn1cnc2cnc(Nc3cccc(NC(=O)CCl)c3)nc21,17.1% [6.25 µM] (inactive),4.47% [6.25 µM] (active),28.1% [6.25 µM] (inactive),14.6% [6.25 µM] (inactive),-27.5% [6.25 µM] (active),6.9% [6.25 µM] (active),16.1% [6.25 µM] (inactive),-0.618% [6.25 µM] (active),1.35% [6.25 µM] (active),-49.1% [6.25 µM] (active)
O=C1c2cccc3cccc(c23)C(=O)N1N1C(=O)c2cccc3c(N4CCNCC4)ccc(c23)C1=O,107% (inactive),-59.2% (active),88.9% (inactive),85.8% (inactive),101% (inactive),88.7% (inactive),101% (inactive),100% (inactive),95.2% (inactive),96.6% (inactive)
COc1ccc(C2=C(CN)C(O)NC(=NCC(=O)c3ccc4ccccc4c3)N2)cc1 (stereo not given),107% (inactive),102% (inactive),101% (inactive),103% (inactive),112% (inactive),94.1% (inactive),98.4% (inactive),90.8% (inactive),91.3% (inactive),95.1% (inactive)
COc1ccc(/C=N\Nc2nc(SCC(C)C)nc(-c3ccc(OC)cc3)c2C#N)cc1,65.2% (inactive),74.6% (inactive),60.1% (inactive),43.5% (inactive),34.5% (inactive),50.9% (inactive),-5.63% (active),52.6% (inactive),88.1% (inactive),77.6% (inactive)
COc1ccc2c(O)c(/C=C3\N=Nc4nc(C)ccc43)oc2c1CC1CCNCC1,87.9% (inactive),49.3% (inactive),19.1% (inactive),34.6% (inactive),-0.196% (active),67.4% (inactive),90% (inactive),55.9% (inactive),74.5% (inactive),35.4% (inactive)
CSc1nnc(-c2cc3c([nH]c4ccccc43)c(-c3cccc(O)c3)n2)n1-c1ccc(C)cc1,62.8% (inactive),10.2% (inactive),42% (inactive),25.7% (inactive),2.76% (active),48.7% (inactive),15% (inactive),32.3% (inactive),42.5% (inactive),6.07% (active)
Nc1ccccc1SC(CC(=O)c1ccccc1)c1ccc([N+](=O)[O-])cc1 (stereo not given),110% (inactive) and 88% (inactive),68.8% (inactive) and 13.2% (inactive),112% (inactive) and 74.5% (inactive),84.1% (inactive) and 85.2% (inactive),102% (inactive) and 91.2% (inactive),98.7% (inactive) and 82.1% (inactive),90.2% (inactive) and 85.2% (inactive),107% (inactive) and 105% (inactive),107% (inactive) and 86.7% (inactive),108% (inactive) and 85.8% (inactive)
Fc1ccc(NC(c2ccc(F)cc2)C2CCN(CCCCc3ccccc3)CC2)cc1 (stereo not given),19.3% (inactive),-29.1% (active),32.6% (inactive),6.83% (active),10.9% (inactive),44.2% (inactive),34.6% (inactive),40.5% (inactive),60.7% (inactive),24.7% (inactive)
N#Cc1c(N)nnn1Cc1cc(=O)oc2ccc(O)cc12,108% (inactive),96.1% (inactive),108% (inactive),112% (inactive),98.8% (inactive),103% (inactive),102% (inactive),104% (inactive),101% (inactive),105% (inactive)
Nc1[nH]nc(Nc2ccccc2)c1-c1nc2ccccc2s1,27.8% (inactive),4.83% (active),83.4% (inactive),-17% (active),36.3% (inactive),31% (inactive),28.6% (inactive),55.1% (inactive),50.6% (inactive),6.41% (active)
Nc1n[nH]c2cccc(C#Cc3cccc(NC(=O)c4ccc(N5CCOCC5)c(C(F)(F)F)c4)c3)c12,25.7% (inactive),0.995% (active),11.2% (inactive),-22.3% (active),-66% (active),23.4% (inactive),-36.9% (active),-56% (active),17.6% (inactive),3.69% (active)
CCOC(=O)C1=C(C)NC(=O)NC1c1c(Cl)n(-c2ccccc2)c2ccccc12 (stereo not given),85.7% (inactive),43.4% (inactive),86.2% (inactive),81.5% (inactive),55.6% (inactive),86.7% (inactive),85.5% (inactive),87.9% (inactive),88.3% (inactive),86.5% (inactive)
Cc1ccc2[nH]c(=S)[nH]c(=O)c2c1,109% (inactive),97.1% (inactive),102% (inactive),109% (inactive),104% (inactive),100% (inactive),104% (inactive),99.7% (inactive),101% (inactive),101% (inactive)
CCCCC1COc2cccc3c2N1C=C/C3=C\C(=O)N(C)c1cccc(Cl)c1 (stereo not given),103% (inactive),91% (inactive),107% (inactive),103% (inactive),108% (inactive),97.9% (inactive),97.6% (inactive),104% (inactive),103% (inactive),102% (inactive)
N#CC(Cc1cccc2ccccc12)c1cc2ccccc2[nH]1 (stereo not given),103% (inactive),86.6% (inactive),81.9% (inactive),81.4% (inactive),87.8% (inactive),89.3% (inactive),95.9% (inactive),102% (inactive),93.9% (inactive),82.6% (inactive)
Brc1ccc(/C=C(/C2=NCCN2)n2ccc3ccccc32)cc1,63.1% (inactive),45.7% (inactive),75.4% (inactive),58.9% (inactive),50.6% (inactive),77.7% (inactive),85.1% (inactive),88.8% (inactive),78.8% (inactive),65.1% (inactive)
Clc1ccc(/C=N\N2CCCCCC2)cc1,112% (inactive) and 102% (inactive),87.7% (inactive),98% (inactive),89.7% (inactive) and 99.9% (inactive),92% (inactive) and 119% (inactive),103% (inactive) and 115% (inactive),96.4% (inactive) and 95.9% (inactive),115% (inactive) and 92% (inactive),104% (inactive) and 109% (inactive),104% (inactive) and 111% (inactive)
